# Data published in publication PMC5540273 (PLoS ONE, 2017).
# Read-outs that look alike come from different tables or passages of the source.
# What was measured:
# RIOK1 = settings: concentration: 1 μM, replicates: in singlicate; n = 1
# RIOK2 = settings: concentration: 1 μM, replicates: in singlicate; n = 1
# RIOK3 = settings: concentration: 1 μM, replicates: in singlicate; n = 1
# RIPK1 = settings: concentration: 1 μM, replicates: in singlicate; n = 1
# RIPK2 = settings: concentration: 1 μM, replicates: in singlicate; n = 1
# RIPK4 = settings: concentration: 1 μM, replicates: in singlicate; n = 1
# RIPK5 = settings: concentration: 1 μM, replicates: in singlicate; n = 1
# ROCK1 = settings: concentration: 1 μM, replicates: in singlicate; n = 1
# ROCK2 = settings: n = 1
# ROS1 = settings: concentration: 1 μM, replicates: in singlicate; n = 1
# [1] = tested on: RPS6KA4(Kin.Dom.1-N-terminal); settings: n = 1
# [2] = tested on: RPS6KA4(Kin.Dom.2-C-terminal); settings: n = 1
# [3] = tested on: RPS6KA5(Kin.Dom.1-N-terminal); settings: concentration: 1 μM, replicates: in singlicate; n = 1
# [4] = tested on: RPS6KA5(Kin.Dom.2-C-terminal); settings: concentration: 1 μM, replicates: in singlicate; n = 1
# [5] = tested on: T1, RSK1(Kin.Dom.1-N-terminal); settings: concentration: 1 μM, replicates: in singlicate; n = 1
# T1 construct: gene RPS6KA1
# [6] = tested on: T2, RSK1(Kin.Dom.2-C-terminal); settings: concentration: 1 μM, replicates: in singlicate; n = 1
# T2 construct: gene RPS6KA1
# [7] = tested on: T3, RSK2(Kin.Dom.1-N-terminal); settings: concentration: 1 μM, replicates: in singlicate; n = 1
# T3 construct: gene RPS6KA3
# [8] = tested on: T4, RSK2(Kin.Dom.2-C-terminal); settings: concentration: 1 μM, replicates: in singlicate; n = 1
# T4 construct: gene RPS6KA3
# [9] = tested on: T5, RSK3(Kin.Dom.1-N-terminal); settings: concentration: 1 μM, replicates: in singlicate; n = 1
# T5 construct: gene RPS6KA2
# [10] = tested on: T6, RSK3(Kin.Dom.2-C-terminal); settings: concentration: 1 μM, replicates: in singlicate; n = 1
# T6 construct: gene RPS6KA2
# [11] = concentration: 1 μM, replicates: in singlicate
# 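Also: KINOMEscan kinase panel screen.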
compound,measurement,setting,value
COC(=O)Nc1nc2ccc(Oc3ccc(NC(=O)Nc4cc(C(F)(F)F)ccc4F)cc3)cc2n1C.Cl [GW692089],%Inh,RIOK1,0%
same,%Inh,RIOK2,0%
same,%Inh,RIOK3,0%
same,%Inh,RIPK1,39%
same,%Inh,RIPK2,29%
same,%Inh,RIPK4,0%
same,%Inh,RIPK5,0%
same,%Inh,ROCK1,34%
same,%Inh,ROCK2; [11],39%
same,%Inh,ROS1,28%
same,%Inh,[1]; [11],6%
same,%Inh,[2]; [11],0%
same,%Inh,[3],0%
same,%Inh,[4],0%
same,%Inh,[5],0%
same,%Inh,[6],0%
same,%Inh,[7],40%
same,%Inh,[8],0%
same,%Inh,[9],0%
same,%Inh,[10],0%
Cn1cc(-c2ccc3c(c2)CCN3C(=O)Cc2cccc(Cl)c2)c2c(N)ncnc21 [GSK2606590],%Inh,RIOK1,6%
same,%Inh,RIOK2,19%
same,%Inh,RIOK3,12%
same,%Inh,RIPK1,100%
same,%Inh,RIPK2,15%
same,%Inh,RIPK4,0%
same,%Inh,RIPK5,58%
same,%Inh,ROCK1,0%
same,%Inh,ROCK2; [11],40%
same,%Inh,ROS1,31%
same,%Inh,[1]; [11],22%
same,%Inh,[2]; [11],0%
same,%Inh,[3],40%
same,%Inh,[4],0%
same,%Inh,[5],4%
same,%Inh,[6],0%
same,%Inh,[7],1%
same,%Inh,[8],0%
same,%Inh,[9],16%
same,%Inh,[10],0%
COc1ccc(-c2coc3ccc(-c4nnc(SCc5ccc(OC)c(C(F)(F)F)c5)o4)cc23)cc1,%Inh,RIOK1,0%
same,%Inh,RIOK2,20%
same,%Inh,RIOK3,9%
same,%Inh,RIPK1,9%
same,%Inh,RIPK2,17%
same,%Inh,RIPK4,12%
same,%Inh,RIPK5,20%
same,%Inh,ROCK1,0%
same,%Inh,ROCK2; [11],23%
same,%Inh,ROS1,0%
same,%Inh,[1]; [11],9%
same,%Inh,[2]; [11],15%
same,%Inh,[3],0%
same,%Inh,[4],0%
same,%Inh,[5],1%
same,%Inh,[6],17%
same,%Inh,[7],14%
same,%Inh,[8],19%
same,%Inh,[9],16%
same,%Inh,[10],19%
Clc1ccc(-c2nn3ncccc3c2-c2ccnc(Nc3ccc4c(c3)OCCO4)n2)cc1 [GW829116],%Inh,RIOK1,0%
same,%Inh,RIOK2,0%
same,%Inh,RIOK3,0%
same,%Inh,RIPK1,0%
same,%Inh,RIPK2,83%
same,%Inh,RIPK4,0%
same,%Inh,RIPK5,0%
same,%Inh,ROCK1,37%
same,%Inh,ROCK2; [11],0%
same,%Inh,ROS1,0%
same,%Inh,[1]; [11],4%
same,%Inh,[2]; [11],0%
same,%Inh,[3],0%
same,%Inh,[4],8%
same,%Inh,[5],18%
same,%Inh,[6],32%
same,%Inh,[7],23%
same,%Inh,[8],0%
same,%Inh,[9],0%
same,%Inh,[10],0%
CCn1c(-c2nonc2N)nc2c(C#CC(C)(C)O)ncc(OCCCCN)c21.O=C(O)C(F)(F)F.O=C(O)C(F)(F)F [GSK507274],%Inh,RIOK1,16%
same,%Inh,RIOK2,0%
same,%Inh,RIOK3,0%
same,%Inh,RIPK1,0%
same,%Inh,RIPK2,18%
same,%Inh,RIPK4,0%
same,%Inh,RIPK5,4%
same,%Inh,ROCK1,97.2%
same,%Inh,ROCK2; 1 µM,95.3%
same,%Inh,ROS1,0%
same,%Inh,[1]; 1 µM,10%
same,%Inh,[2]; 1 µM,99%
same,%Inh,[3],37%
same,%Inh,[4],74%
same,%Inh,[5],18%
same,%Inh,[6],0%
same,%Inh,[7],19%
same,%Inh,[8],0%
same,%Inh,[9],11%
same,%Inh,[10],6%
O=C(Nc1cccc(-c2nn3ncccc3c2-c2ccnc(Nc3ccccc3)n2)c1)c1c(F)cccc1F [GSK198271],%Inh,RIOK1,4%
same,%Inh,RIOK2,17%
same,%Inh,RIOK3,16%
same,%Inh,RIPK1,0%
same,%Inh,RIPK2,94.8%
same,%Inh,RIPK4,10%
same,%Inh,RIPK5,6%
same,%Inh,ROCK1,34%
same,%Inh,ROCK2; [11],0%
same,%Inh,ROS1,28%
same,%Inh,[1]; [11],18%
same,%Inh,[2]; [11],0%
same,%Inh,[3],18%
same,%Inh,[4],0%
same,%Inh,[5],95.3%
same,%Inh,[6],5%
same,%Inh,[7],0%
same,%Inh,[8],0%
same,%Inh,[9],37%
same,%Inh,[10],17%
C[C@@H](Oc1cc(-n2cnc3cc(-c4ccnc(NCCS(C)(=O)=O)c4)ccc32)sc1C(N)=O)c1ccccc1Cl [GSK907232],%Inh,RIOK1,90.6%
same,%Inh,RIOK2,22%
same,%Inh,RIOK3,76%
same,%Inh,RIPK1,45%
same,%Inh,RIPK2,14%
same,%Inh,RIPK4,14%
same,%Inh,RIPK5,5%
same,%Inh,ROCK1,0%
same,%Inh,ROCK2; [11],0%
same,%Inh,ROS1,13%
same,%Inh,[1]; [11],57%
same,%Inh,[2]; [11],0%
same,%Inh,[3],4%
same,%Inh,[4],0%
same,%Inh,[5],11%
same,%Inh,[6],2%
same,%Inh,[7],32%
same,%Inh,[8],4%
same,%Inh,[9],66%
same,%Inh,[10],0%
CCn1c(-c2nonc2N)nc2c(C#CC(C)(C)O)nc(OC[C@H](N)c3ccccc3)cc21 [GSK943949],%Inh,RIOK1,11%
same,%Inh,RIOK2,0%
same,%Inh,RIOK3,4%
same,%Inh,RIPK1,4%
same,%Inh,RIPK2,0%
same,%Inh,RIPK4,7%
same,%Inh,RIPK5,29%
same,%Inh,ROCK1,59%
same,%Inh,ROCK2; [11],91.9%
same,%Inh,ROS1,2%
same,%Inh,[1]; [11],0%
same,%Inh,[2]; [11],57%
same,%Inh,[3],6%
same,%Inh,[4],0%
same,%Inh,[5],59%
same,%Inh,[6],0%
same,%Inh,[7],0%
same,%Inh,[8],0%
same,%Inh,[9],0%
same,%Inh,[10],0%
CN(c1ccc(NC(=O)Nc2cc(C(F)(F)F)ccc2F)cc1)c1ccnc(Nc2ccc(S(N)(=O)=O)cc2)n1 [GW809893],%Inh,RIOK1,24%
same,%Inh,RIOK2,2%
same,%Inh,RIOK3,40%
same,%Inh,RIPK1,99.1%
same,%Inh,RIPK2,73%
same,%Inh,RIPK4,26%
same,%Inh,RIPK5,47%
same,%Inh,ROCK1,0%
same,%Inh,ROCK2; [11],24%
same,%Inh,ROS1,95.9%
same,%Inh,[1]; [11],26%
same,%Inh,[2]; [11],1%
same,%Inh,[3],14%
same,%Inh,[4],4%
same,%Inh,[5],100%
same,%Inh,[6],0%
same,%Inh,[7],8%
same,%Inh,[8],28%
same,%Inh,[9],35%
same,%Inh,[10],0%
